This passage reports outcome and AC50 results from PubChem BioAssay (EPA / NIEHS).

Assay [1] in a line: ATG_CRE_CIS: Attagene CIS-FACTORIAL HepG2 Assay for human cAMP Responsive Element (CRE) binding protein 3 (AID 2282926). Particulars: HepG2 CRE cis-reporter, Attagene multiplexed mRNA; actives raise or lower the signal. A digest of the protocol: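 HepG2 cells transiently transfected with cis-element-driven multiple reporter transcription units; CRE reporter mRNA measured 24 h after dosing by RT-PCR, 6-FAM labelling, HpaI digestion and capillary electrophoresis. Bidirectional fit versus DMSO baseline.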

In assay [2] the target is CCAAT/enhancer-binding protein beta (Homo sapiens) (UniProt P17676). As to the kind of experiment: ATG_C_EBP_CIS: Attagene CIS-FACTORIAL HepG2 Assay for human CCAAT/Enhancer Binding Protein (C/EBP) beta (AID 2282927). Particulars: HepG2 Attagene cis-factorial transcription factor reporter; actives raise or lower the signal. A digest of the protocol:
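RT-PCR/capillary electrophoresis fluorescence of reporter mRNA, 24 h post-dose, in HepG2 cells carrying transfected cis-promoter reporter units. Bidirectional curve fitting against DMSO baseline captures gain or loss of signal.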

Assay [3] can be described thus: ATG_CMV_CIS: Attagene CIS-FACTORIAL HepG2 Assay for human CMV (Internal Marker) (AID 2282928).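 Note: endpoint acts as a background internal control marker rather than a target.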 The note with it: HepG2 CMV promoter reporter, transcription factor profiling; actives raise or lower the signal. A digest of the protocol: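 Endogenous transcription factor activity read in HepG2 via transfected cis-promoter reporter units. After 24 h dosing, reporter mRNA measured by RT-PCR/capillary electrophoresis; gain or loss of signal fit relative to DMSO.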

A short description of assay [4]: ATG_DR4_LXR_CIS: Attagene CIS-FACTORIAL HepG2 Assay for human Liver X Receptor (LXR), DR4 submotif (AID 2282929). The note with it: HepG2 Attagene DR4 cis-reporter, mRNA transcription; actives raise or lower the signal. The method, boiled down: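 After transient transfection with multiplexed cis-promoter reporter units, HepG2 cells received test chemicals for 24 h. Reporter mRNA induction, detected by fluorescence after RT-PCR and capillary electrophoresis, was scored relative to DMSO.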

Assay [5] can be described thus: ATG_AP_1_CIS: Attagene CIS-FACTORIAL HepG2 Assay for human Activator Protein 1 (AP-1) (AID 2282931). Particulars: HepG2 Attagene cis-factorial AP-1 reporter mRNA; actives raise or lower the signal. A digest of the protocol: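 After 24 h incubation with test chemical, RNA from transfected HepG2 cells was reverse-transcribed, amplified, fluorescently labelled and digested before capillary electrophoresis. Reporters were driven by cis-regulatory promoters; activity fitted bidirectionally versus DMSO.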

Assay [6] in a line: ATG_BRE_CIS: Attagene CIS-FACTORIAL HepG2 Assay for human Bone Morphogenetic Protein (BMP) Response Element (BRE) (AID 2282933). Particulars: HepG2 BMP response element reporter, Attagene transcription factor profiling; actives raise or lower the signal. A digest of the protocol: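 Gain- or loss-of-signal was derived by bidirectional fitting against DMSO controls. The signal came from reporter mRNA, measured by RT-PCR and capillary electrophoresis, in HepG2 cells transiently carrying multiple reporter units and dosed for 24 h.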

A short description of assay [7]: ATG_E_Box_CIS: Attagene CIS-FACTORIAL HepG2 Assay for human Enhancer Box (E-box) (AID 2282936). Particulars: HepG2 E-box cis-reporter transcription, actives raise or lower the signal. The method, boiled down: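 HepG2 cells transiently transfected with multiplexed cis-element reporter units sensing endogenous transcription factor activity; 24 h compound exposure. Reporter mRNA measured by RT-PCR, 6-FAM primer extension, HpaI digestion and capillary electrophoresis; bidirectional fit versus DMSO.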

A short description of assay [8]: ATG_M_19_CIS: Attagene CIS-FACTORIAL HepG2 Assay for M19 Transcription Factor (Internal Marker) (AID 2282939). Particulars: HepG2 Attagene CIS-FACTORIAL M19 internal marker reporter; actives raise or lower the signal. The method, boiled down: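 Following a 24 h exposure, RNA from transfected HepG2 cells was reverse-transcribed, PCR-amplified with reporter-specific primers, end-labelled with 6-FAM and HpaI-digested before capillary separation. Values represent gain or loss versus DMSO.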

A short description of assay [9]: ATG_GATA_CIS: Attagene CIS-FACTORIAL HepG2 Assay for human GATA Binding Protein (AID 2282944). Particulars: HepG2 GATA cis-element reporter, Attagene multiplex mRNA; actives raise or lower the signal. A digest of the protocol: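 DMSO serves as negative control and baseline for bidirectional fitting of reporter mRNA changes. HepG2 cells bearing transiently transfected cis-promoter reporters were exposed 24 h; transcripts detected via RT-PCR and capillary electrophoresis.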

Assay [10] can be described thus: ATG_ISRE_CIS: Attagene CIS-FACTORIAL HepG2 Assay for human Interferon Regulatory Factor 1 (IRF1) binding to an Interferon-Stimulated Response Element (ISRE) (AID 2282948). The note with it: HepG2 ISRE cis-reporter (Attagene), mRNA transcription readout; actives raise or lower the signal. A digest of the protocol:
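Transfected HepG2 (multiple reporter transcription units, cis elements) dosed 24 h. RNA → oligo(dT) RT → PCR → 6-FAM primer extension → HpaI → CE. DMSO = negative control/baseline.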

A short description of assay [11]: ATG_M_32_CIS: Attagene CIS-FACTORIAL HepG2 Assay for M32 Transcription Factor (Internal Marker) (AID 2282949).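 Note: background control marker of the multiplexed CIS panel rather than a real target.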 The note with it: HepG2 Attagene cis-factorial M32 reporter, mRNA; actives raise or lower the signal. The method, boiled down: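 Internal background marker read-out: RT-PCR/capillary electrophoresis fluorescence of reporter transcripts from transiently transfected HepG2 cells after 24 h chemical exposure. Activity fitted bidirectionally relative to DMSO negative control.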

Assay [12] is described as follows: ATG_M_06_CIS: Attagene CIS-FACTORIAL HepG2 Assay for M06 Transcription Factor (Internal Marker) (AID 2282950). The note with it: HepG2 Attagene CIS-FACTORIAL M06 internal marker reporter; actives raise or lower the signal. The method, boiled down:
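Fluorescence-labelled RT-PCR products from cis-promoter reporter units, cut with HpaI and resolved by capillary electrophoresis, give the signal. Cells are human HepG2, dosed for 24 h. Serves as background control, fitted relative to DMSO.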

Assay [13] can be described thus: ATG_MRE_CIS: Attagene CIS-FACTORIAL HepG2 Assay for human Metal Responsive Element (MRE) (AID 2282954). The note with it: HepG2 MRE cis-reporter transcription, Attagene multiplex; actives raise or lower the signal. A digest of the protocol: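 HepG2 cells transiently transfected with multiple cis-element reporter units measure endogenous MTF1-driven transcription. After 24 h compound exposure, reporter mRNA is quantified by RT-PCR with 6-FAM labelling, HpaI digestion and capillary electrophoresis; bidirectional fits versus DMSO.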

In assay [14] the target is Paired box protein Pax-6 (Homo sapiens) (UniProt P26367). As to the kind of experiment: ATG_Pax6_CIS: Attagene CIS-FACTORIAL HepG2 Assay for human Paired Box 6 (PAX6) (AID 2282956). Particulars: HepG2 CIS-FACTORIAL PAX6 reporter transcription, RNA readout; actives raise or lower the signal. The method, boiled down: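 Transient MRTU transfection of HepG2 → compound exposure 24 h → TriZol RNA, oligo(dT) RT → PCR, 6-FAM primer extension, HpaI cut → capillary electrophoresis; activity fitted both directions against DMSO.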

Assay [15] in a line: ATG_PXRE_CIS: Attagene CIS-FACTORIAL HepG2 Assay for human Pregnane X Receptor Element (PXRE) (AID 2282957). The note with it: HepG2 Attagene CIS-FACTORIAL PXRE reporter, mRNA; actives raise or lower the signal. A digest of the protocol: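 HepG2 cells transiently transfected with cis-element-driven multiplexed reporter units; after 24 h chemical exposure, reporter mRNA measured by RT-PCR, 6-FAM labelling, HpaI digestion and capillary electrophoresis. Bidirectional fitting relative to DMSO.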

The nature of assay [16]: ATG_Sox_CIS: Attagene CIS-FACTORIAL HepG2 Assay for human SRY-box transcription factor (SOX) (AID 2282960). Particulars: HepG2 Attagene cis-factorial SOX reporter, mRNA; actives raise or lower the signal. The method, boiled down: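 Using transiently transfected HepG2 cells, reporter transcription driven by cis elements was assessed 24 h after dosing. Signal was fluorescence of capillary-separated RT-PCR products, with DMSO defining baseline activity.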

The target of assay [17] is Transcription factor Sp1 (Homo sapiens) (UniProt P08047). As to the kind of experiment: ATG_Sp1_CIS: Attagene CIS-FACTORIAL HepG2 Assay for human Specificity Protein 1 (Sp1) (AID 2282961). The note with it: HepG2 Sp1 cis-reporter transcription, actives raise or lower the signal. The method, boiled down: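 After transient transfection of HepG2 cells with cis-promoter reporter units and 24 h chemical treatment, reporter transcripts were quantified by RT-PCR and capillary electrophoresis fluorescence. Gain- and loss-of-signal fitted against DMSO.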

Assay [18] is described as follows: ATG_TA_CIS: Attagene CIS-FACTORIAL HepG2 Assay for human TA Basal Promoter (AID 2282964). The note with it: HepG2 Attagene CIS-factorial TA basal promoter reporter; actives raise or lower the signal. A digest of the protocol: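 Multiplexed mRNA reporter assay, HepG2, 24 h. Reporter cDNA amplified, 6-FAM primer-extended, HpaI-cut, CE-sized; DMSO = negative control and baseline.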

Assay [19] in a line: ATG_TCF_b_cat_CIS: Attagene CIS-FACTORIAL HepG2 Assay for human T-Cell-Factor with beta-catenin (TCF/b-cat) (AID 2282965). Particulars: HepG2 TCF/beta-catenin cis-reporter transcription, actives raise or lower the signal. A digest of the protocol: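 HepG2 cells transiently transfected with multiple cis-promoter-regulated reporter transcription units, so endogenous transcription factor activity is measured. Reporter mRNA read 24 hours after dosing by RT-PCR, fluorescent labelling and capillary electrophoresis; bidirectional fitting against DMSO.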

A short description of assay [20]: ATG_TAL_CIS: Attagene CIS-FACTORIAL HepG2 Assay for human TAL Basal Promoter (AID 2282966).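 Note: background control endpoint measuring basal TAL promoter reporter mRNA not a specific factor.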 The note with it: HepG2 Attagene cis-factorial TAL promoter reporter; actives raise or lower the signal. The method, boiled down:
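HepG2 cells transiently transfected with multiplexed cis-promoter reporter units, dosed 24 h. Reporter mRNA quantified by RT-PCR, 6-FAM labelling, HpaI digestion and capillary electrophoresis; TAL basal promoter serves as background control, fitted bidirectionally versus DMSO.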

The source made the active and inactive calls. Rule for the calls: active = hit-call score of the fitted dose curve at least 0.9, where 1 is the maximum; inactive = score below 0.9.

Sequence of Paired box protein Pax-6 (Homo sapiens) (P26367 whole entry, looked up): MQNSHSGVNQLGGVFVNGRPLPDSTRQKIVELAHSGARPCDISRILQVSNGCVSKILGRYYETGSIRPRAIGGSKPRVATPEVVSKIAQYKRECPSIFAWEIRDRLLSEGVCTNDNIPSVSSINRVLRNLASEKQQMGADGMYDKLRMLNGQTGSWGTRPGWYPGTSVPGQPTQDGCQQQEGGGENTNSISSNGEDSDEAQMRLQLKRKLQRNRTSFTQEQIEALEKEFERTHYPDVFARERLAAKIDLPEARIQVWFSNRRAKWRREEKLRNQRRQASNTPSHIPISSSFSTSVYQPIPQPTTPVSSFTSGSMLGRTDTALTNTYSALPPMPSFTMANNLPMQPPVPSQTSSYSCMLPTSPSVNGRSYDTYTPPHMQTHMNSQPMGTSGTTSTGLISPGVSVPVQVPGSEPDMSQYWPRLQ
Sequence of Transcription factor Sp1 (Homo sapiens) (P08047 whole entry, looked up): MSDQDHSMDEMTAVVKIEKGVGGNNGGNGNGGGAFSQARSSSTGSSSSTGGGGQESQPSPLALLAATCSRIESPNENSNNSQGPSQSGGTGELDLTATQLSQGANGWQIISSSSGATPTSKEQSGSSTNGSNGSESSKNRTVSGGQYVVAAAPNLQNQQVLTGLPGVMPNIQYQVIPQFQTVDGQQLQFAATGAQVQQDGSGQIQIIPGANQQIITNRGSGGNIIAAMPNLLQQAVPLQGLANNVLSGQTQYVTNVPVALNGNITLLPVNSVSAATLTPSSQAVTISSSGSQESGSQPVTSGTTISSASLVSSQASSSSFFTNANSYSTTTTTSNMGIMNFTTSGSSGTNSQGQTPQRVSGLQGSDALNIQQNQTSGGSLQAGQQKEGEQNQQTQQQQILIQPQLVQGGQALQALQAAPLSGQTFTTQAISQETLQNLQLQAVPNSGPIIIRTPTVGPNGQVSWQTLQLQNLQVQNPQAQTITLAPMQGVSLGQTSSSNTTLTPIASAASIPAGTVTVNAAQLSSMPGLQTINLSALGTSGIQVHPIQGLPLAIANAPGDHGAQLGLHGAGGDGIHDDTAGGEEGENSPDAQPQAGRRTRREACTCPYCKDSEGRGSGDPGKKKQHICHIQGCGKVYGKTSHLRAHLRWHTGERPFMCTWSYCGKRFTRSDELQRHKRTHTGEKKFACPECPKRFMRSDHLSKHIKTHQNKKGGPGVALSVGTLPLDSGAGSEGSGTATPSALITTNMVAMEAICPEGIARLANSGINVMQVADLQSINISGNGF
Sequence of CCAAT/enhancer-binding protein beta (Homo sapiens) (P17676 whole entry, looked up): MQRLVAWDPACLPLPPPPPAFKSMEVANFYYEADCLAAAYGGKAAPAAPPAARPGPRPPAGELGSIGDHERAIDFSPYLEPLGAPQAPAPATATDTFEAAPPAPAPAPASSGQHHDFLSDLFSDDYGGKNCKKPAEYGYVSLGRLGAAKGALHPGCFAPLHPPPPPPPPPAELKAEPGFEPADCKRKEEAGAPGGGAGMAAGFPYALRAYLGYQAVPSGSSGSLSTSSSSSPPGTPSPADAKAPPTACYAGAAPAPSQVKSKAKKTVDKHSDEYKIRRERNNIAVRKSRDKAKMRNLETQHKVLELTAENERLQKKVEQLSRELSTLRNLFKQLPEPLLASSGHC

For `NCc1ccccc1`, the compound was called inactive in assay [1], in assay [2], in assay [3], in assay [4], in assay [5] and in assay [6]. The result in assay [7], in assay [8], in [9], in assay [10], in assay [11] and in assay [12] was inactive. The call in assay [13], in assay [14], in assay [15], in assay [16], in assay [17] and in [18] was inactive. The result in assay [19] and in [20] was inactive.

`c1cc[c]([Bi]([c]2ccccc2)[c]2ccccc2)cc1`: the result in assay [1], in [2], in assay [3], in assay [6], in [7] and in [8] was inactive. Moreover, the compound was classed as inactive in assay [9], in assay [10], in [11], in [12], in assay [13] and in [14]. Further, the call in assay [16], in assay [17], in [18], in assay [19] and in assay [20] was inactive. Further, the AC50 was 5.72 µM (active) in [4], 58.1 µM (active) in assay [5] and 4.08 µM (active) in [15].

Consider `CCCCCC[C@@H](O)C/C=C\CCCCCCCC(=O)O`, for which the call in assay [1], in assay [3], in assay [8], in [10], in [11] and in [12] was inactive. In addition, the outcome in [14], in assay [15], in assay [16], in assay [17], in [18] and in assay [20] was inactive. Also, the AC50 in [2] is 77 µM (active); in [4] it was 70.4 µM (active); in assay [5], 71.8 µM (active); in assay [6] it was 139 µM (active); in assay [7], 170 µM (active); in assay [9] it was 165 µM (active). Besides, the figures for the AC50 in assay [13] and in assay [19] were 139 µM (active) and 60.1 µM (active), respectively.

`COc1cccc(OC)c1C(=O)O`: the compound was called inactive in assay [1], in [2], in assay [3], in assay [4], in assay [5] and in assay [6]. Further, the result in assay [7], in [8], in assay [9], in assay [10], in [11] and in assay [12] was inactive. Moreover, the compound was classed as inactive in assay [13], in [14], in assay [15], in assay [16], in assay [17] and in assay [18]. The outcome in assay [19] and in assay [20] was inactive.
